In PubChem BioAssay AID1159580 (chemical genetic matrix, 2015):
Screen size: about 5,500 compounds; about 2,000 (36%) were called active. Roughly 18% stayed inconclusive and do not appear here. Rule as the data show it: active = normalized growth mostly below about 0.91 (no sharp cut-off); inconclusive = no clear call, values can overlap the other calls; inactive = mostly above about 0.92. The list shows a part of the results.

Assay: chemical genetic growth profiling, strain panel (AID 1159580);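 also: tested at 20 µM; growth read once vehicle control cultures reached saturation at 30 °C; 1 = growth at the plate median or of vehicle wells; lower values mean less growth of the strain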
Settings: S. cerevisiae deletion strains, growth OD
[1] = locus YCL061C, strain MRC1, hits give low values
[2] = locus YHR030C, strain SLT2, hits give low values
[3] = locus YJL187C, strain SWE1, hits give low values

Measured: normalized growth

Cc1onc(-c2ccccc2Cl)c1C(=O)N1CCCN2C(=O)c3ccccc3C21 (centres undefined)
inactive: locus YAL013W, strain DEP1, hits give low values 1 | locus YBR229C, strain ROT2, hits give low values 0.989 | [1] 0.985 | locus YDL101C, strain DUN1, hits give low values 0.963 | locus YDR150W, strain NUM1, hits give low values 0.971 | locus YEL061C, strain CIN8, hits give low values 1.01 | locus YGR078C, strain PAC10, hits give low values 0.994 | [2] 0.942 | locus YHR087W, strain rtc3, hits give low values 0.987 | [3] 1.01 | locus YJR043C, strain POL32, hits give low values 0.968 | locus YJR075W, strain HOC1, hits give low values 1.03 | locus YKL190W, strain CNB1, hits give low values 1 | locus YLR039C, strain RIC1, hits give low values 0.995 | locus YLR058C, strain SHM2 (second series), hits give low values 0.985 | locus YLR085C, strain ARP6, hits give low values 1.01 | locus YLR262C, strain YPT6, hits give low values 0.995 | locus YML094W, strain GIM5, hits give low values 1 | locus YMR219W, strain ESC1, hits give low values 1.01 | locus YMR263W, strain SAP30, hits give low values 0.999 | locus YMR307W, strain GAS1, hits give low values 0.992 | locus YNL128W, strain TEP1, hits give low values 0.991 | locus YNL153C, strain GIM3, hits give low values 0.972 | locus YNL298W, strain CLA4 (second series), hits give low values 0.998 | locus YNL322C, strain KRE1, hits give low values 1 | locus YNR030W, strain Alg12, hits give low values 0.993 | locus YPL055C, strain LGE1, hits give low values 1.01 | locus YPL241C, strain CIN2, hits give low values 0.987 | locus YPR135W, strain CTF4, hits give low values 0.931

CCCCC(=O)O[C@]1(C(=O)CO)CCC2C3CCC4=CC(=O)CC[C@]4(C)C3[C@@H](O)C[C@@]21C (some centres undefined)
inactive: locus YAL021C, strain ccr4, hits give low values 0.974 | locus YAL026C, strain drs2, hits give low values 0.982 | locus YAL030W, strain snc1, hits give low values 0.976 | locus YBL061C, strain skt5, hits give low values 0.988 | locus YBR009C, strain hhf1, hits give low values 0.985 | locus YBR023C, strain chs3, hits give low values 0.987 | locus YBR171W, strain sec66, hits give low values 0.976 | locus YBR231C, strain swc5, hits give low values 0.979 | locus YBR279W, strain paf1, hits give low values 0.989 | locus YCL011C, strain gbp2, hits give low values 0.963 | locus YCL016C, strain dcc1, hits give low values 0.981 | [1] 0.983 | locus YCL069W, strain vba3, hits give low values 0.985 | locus YCR088W, strain abp1, hits give low values 0.991 | locus YDL005C, strain med2, hits give low values 0.979 | locus YDL040C, strain nat1, hits give low values 0.981 | locus YDR001C, strain nth1, hits give low values 0.987 | locus YDR069C, strain doa4, hits give low values 0.973 | locus YDR137W, strain rgp1, hits give low values 0.939 | locus YDR159W, strain sac3, hits give low values 0.97 | locus YDR195W, strain ref2 0.933 | locus YDR297W, strain sur2, hits give low values 0.981 | locus YDR334W, strain swr1, hits give low values 0.947 | locus YDR335W, strain msn5, hits give low values 0.975 | locus YDR392W, strain spt3, hits give low values 0.968 | locus YEL003W, strain gim4, hits give low values 0.997 | locus YEL037C, strain rad23, hits give low values 0.97 | locus YEL061C, strain CIN8 (second series), hits give low values 0.98 | locus YER015W, strain faa2, hits give low values 0.972 | locus YER016W, strain bim1, hits give low values 0.974 | locus YER111C, strain swi4, hits give low values 0.981 | locus YER155C, strain BEM2 (second series), hits give low values 0.981 | locus YFR010W, strain ubp6, hits give low values 0.957 | locus YGL167C, strain pmr1, hits give low values 0.976 | locus YGL173C, strain kem1, hits give low values 0.964 | locus YGL227W, strain vid30, hits give low values 0.984 | locus YGL240W, strain doc1, hits give low values 0.973 | locus YGL253W, strain hxk2, hits give low values 0.976 | locus YHR013C, strain ard1, hits give low values 0.972 | locus YHR027C, strain rpn1, hits give low values 0.974 | [2] 0.987 | locus YHR079C, strain IRE1, hits give low values 0.994 | locus YHR142W, strain chs7, hits give low values 0.941 | locus YJL092W, strain hpr5, hits give low values 0.984 | locus YJL095W, strain BCK1 (second series), hits give low values 0.976 | locus YJL095W, strain BCK1, hits give low values 0.998 | locus YJL115W, strain asf1, hits give low values 0.952 | locus YJL129C, strain trk1, hits give low values 0.954 | locus YJL154C, strain vps35, hits give low values 0.982 | locus YJL164C, strain tpk1, hits give low values 0.984 | locus YJL166W, strain qcr8, hits give low values 0.985 | [3] 0.992 | locus YJR066W, strain TOR1, hits give low values 0.943 | locus YKL160W, strain elf1, hits give low values 0.983 | locus YKR026C, strain gcn3, hits give low values 0.969 | locus YKR091W, strain srl3, hits give low values 0.98 | locus YLL001W, strain dnm1, hits give low values 0.96 | locus YLL026W, hits give low values 0.975 | locus YLL041C, strain sdh2, hits give low values 0.979 | locus YLR027C, strain aat2, hits give low values 0.978 | locus YLR113W, strain HOG1, hits give low values 0.986 | locus YLR221C, strain rsa3, hits give low values 0.988 | locus YLR258W, strain gsy2, hits give low values 0.989 | locus YLR262C, strain YPT6 (second series), hits give low values 0.966 | locus YLR320W, strain mms22, hits give low values 0.977 | locus YLR342W, strain FKS1, hits give low values 0.981 | locus YLR357W, strain rsc2, hits give low values 0.971 | locus YLR370C, strain arc18, hits give low values 0.981 | locus YLR384C, strain iki3, hits give low values 0.979 | locus YML120C, strain ndi1, hits give low values 0.973 | locus YMR058W, strain fet3, hits give low values 0.974 | locus YMR125W, strain sto1, hits give low values 0.961 | locus YMR129W, hits give low values 0.979 | locus YMR205C, strain PFK2, hits give low values 0.997 | locus YMR231W, strain pep5, hits give low values 0.98 | locus YNL071W, strain lat1, hits give low values 0.979 | locus YNL183C, strain NPR1, hits give low values 0.942 | locus YNL209W, strain ssb2, hits give low values 0.98 | locus YNL248C, strain rpa49, hits give low values 0.946 | locus YNL322C, strain KRE1 (second series), hits give low values 0.959 | locus YNR049C, strain mso1, hits give low values 0.98 | locus YOR001W, strain rrp6, hits give low values 0.98 | locus YOR070C, strain gyp1, hits give low values 0.994 | locus YOR080W, strain dia2, hits give low values 0.975 | locus YOR083W, strain WHI5, hits give low values 0.98 | locus YOR106W, strain vam3, hits give low values 0.977 | locus YOR231W, strain MKK1, hits give low values 0.976 | locus YOR265W, strain rbl2, hits give low values 0.977 | locus YOR270C, strain vph1, hits give low values 0.869 | locus YOR290C, strain snf2, hits give low values 0.991 | locus YPL051W, strain arl3, hits give low values 1 | locus YPL078C, strain atp4, hits give low values 0.971 | locus YPL106C, strain sse1, hits give low values 0.957 | locus YPL240C, strain hsp82, hits give low values 0.972 | locus YPL256C, strain CLN2, hits give low values 0.972
